{"source": "paper PMC9911399", "about": "“Two distinct binding modes provide the RNA-binding protein RbFox with extraordinary sequence specificity”", "binders": {"B1": {"name": "AGCUCAC (DNA:RNA)", "RNA": "GGGAGACCGGAAUUCAGAUUGUCCAGCUCACUUAAAUCCCGUCGUAGCCACCA", "DNA 1": "CAATCTGAATTCCGGTCTCCC", "DNA 2": "TGGTGGCTACGACGGGATT"}, "B2": {"name": "ACUGACU (DNA:RNA)", "RNA": "B1 RNA with G26C, C27U, U28G, C29A, A30C, C31U", "DNA 1": "CAATCTGAATTCCGGTCTCCC", "DNA 2": "TGGTGGCTACGACGGGATT"}, "B3": {"name": "UAAAUCG (DNA:RNA)", "RNA": "GGGAGACCGGAAUUCAGAUUGUCCUAAAUCGUUAAAUCCCGUCGUAGCCACCA", "DNA 1": "CAATCTGAATTCCGGTCTCCC", "DNA 2": "TGGTGGCTACGACGGGATT"}, "B4": {"name": "GAAAAGU (DNA:RNA)", "RNA": "B3 RNA with U25G, U29A, C30G, G31U", "DNA 1": "CAATCTGAATTCCGGTCTCCC", "DNA 2": "TGGTGGCTACGACGGGATT"}, "B5": {"name": "AGAAACC (DNA:RNA)", "RNA": "B1 RNA with C27A, U28A, C29A, A30C", "DNA 1": "CAATCTGAATTCCGGTCTCCC", "DNA 2": "TGGTGGCTACGACGGGATT"}, "B6": {"name": "CUCAAUG (DNA:RNA)", "RNA": "B3 RNA with U25C, A26U, A27C, U29A, C30U", "DNA 1": "CAATCTGAATTCCGGTCTCCC", "DNA 2": "TGGTGGCTACGACGGGATT"}, "B7": {"name": "CGCGAUA (DNA:RNA)", "RNA": "B1 RNA with A25C, U28G, C29A, A30U, C31A", "DNA 1": "CAATCTGAATTCCGGTCTCCC", "DNA 2": "TGGTGGCTACGACGGGATT"}, "B8": {"name": "ACCAGGG (DNA:RNA)", "RNA": "B1 RNA with G26C, U28A, C29G, A30G, C31G", "DNA 1": "CAATCTGAATTCCGGTCTCCC", "DNA 2": "TGGTGGCTACGACGGGATT"}, "B9": {"name": "GUCCCCC (DNA:RNA)", "RNA": "B1 RNA with A25G, G26U, U28C, A30C", "DNA 1": "CAATCTGAATTCCGGTCTCCC", "DNA 2": "TGGTGGCTACGACGGGATT"}, "B10": {"name": "ACUCCAA (DNA:RNA)", "RNA": "B1 RNA with G26C, C27U, U28C, C31A", "DNA 1": "CAATCTGAATTCCGGTCTCCC", "DNA 2": "TGGTGGCTACGACGGGATT"}, "B11": {"name": "ACCAGAU (DNA:RNA)", "RNA": "B1 RNA with G26C, U28A, C29G, C31U", "DNA 1": "CAATCTGAATTCCGGTCTCCC", "DNA 2": "TGGTGGCTACGACGGGATT"}, "B12": {"name": "AAGCGUC (DNA:RNA)", "RNA": "B1 RNA with G26A, C27G, U28C, C29G, A30U", "DNA 1": "CAATCTGAATTCCGGTCTCCC", "DNA 2": "TGGTGGCTACGACGGGATT"}, "B13": {"name": "CAUGGGA (DNA:RNA)", "RNA": "B3 RNA with U25C, A27U, A28G, U29G, C30G, G31A", "DNA 1": "CAATCTGAATTCCGGTCTCCC", "DNA 2": "TGGTGGCTACGACGGGATT"}, "B14": {"name": "GGCGGCC (DNA:RNA)", "RNA": "B1 RNA with A25G, U28G, C29G, A30C", "DNA 1": "CAATCTGAATTCCGGTCTCCC", "DNA 2": "TGGTGGCTACGACGGGATT"}, "B15": {"name": "GUCGGCC (DNA:RNA)", "RNA": "B1 RNA with A25G, G26U, U28G, C29G, A30C", "DNA 1": "CAATCTGAATTCCGGTCTCCC", "DNA 2": "TGGTGGCTACGACGGGATT"}, "B16": {"name": "UUGGUCC (DNA:RNA)", "RNA": "B3 RNA with A26U, A27G, A28G, G31C", "DNA 1": "CAATCTGAATTCCGGTCTCCC", "DNA 2": "TGGTGGCTACGACGGGATT"}, "B17": {"name": "UUGUCCG (DNA:RNA)", "RNA": "B3 RNA with A26U, A27G, A28U, U29C", "DNA 1": "CAATCTGAATTCCGGTCTCCC", "DNA 2": "TGGTGGCTACGACGGGATT"}, "B18": {"name": "GUCCUUG (DNA:RNA)", "RNA": "B3 RNA with U25G, A26U, A27C, A28C, C30U", "DNA 1": "CAATCTGAATTCCGGTCTCCC", "DNA 2": "TGGTGGCTACGACGGGATT"}, "B19": {"name": "UUGGUCG (DNA:RNA)", "RNA": "B3 RNA with A26U, A27G, A28G", "DNA 1": "CAATCTGAATTCCGGTCTCCC", "DNA 2": "TGGTGGCTACGACGGGATT"}, "B20": {"name": "UCCUUGG (DNA:RNA)", "RNA": "B3 RNA with A26C, A27C, A28U, C30G", "DNA 1": "CAATCTGAATTCCGGTCTCCC", "DNA 2": "TGGTGGCTACGACGGGATT"}, "B21": {"name": "GGCCUUG (DNA:RNA)", "RNA": "B1 RNA with A25G, U28C, C29U, A30U, C31G", "DNA 1": "CAATCTGAATTCCGGTCTCCC", "DNA 2": "TGGTGGCTACGACGGGATT"}, "B22": {"name": "GUGGUCC (DNA:RNA)", "RNA": "B3 RNA with U25G, A26U, A27G, A28G, G31C", "DNA 1": "CAATCTGAATTCCGGTCTCCC", "DNA 2": "TGGTGGCTACGACGGGATT"}, "B23": {"name": "UUGGUUG (DNA:RNA)", "RNA": "B3 RNA with A26U, A27G, A28G, C30U", "DNA 1": "CAATCTGAATTCCGGTCTCCC", "DNA 2": "TGGTGGCTACGACGGGATT"}, "B24": {"name": "UUGUUCG (DNA:RNA)", "RNA": "B3 RNA with A26U, A27G, A28U", "DNA 1": "CAATCTGAATTCCGGTCTCCC", "DNA 2": "TGGTGGCTACGACGGGATT"}, "B25": {"name": "UUGUUGG (DNA:RNA)", "RNA": "B3 RNA with A26U, A27G, A28U, C30G", "DNA 1": "CAATCTGAATTCCGGTCTCCC", "DNA 2": "TGGTGGCTACGACGGGATT"}, "B26": {"name": "GACUGGA (DNA:RNA)", "RNA": "B1 RNA with A25G, G26A, C29G, A30G, C31A", "DNA 1": "CAATCTGAATTCCGGTCTCCC", "DNA 2": "TGGTGGCTACGACGGGATT"}, "B27": {"name": "AUGUUUG (DNA:RNA)", "RNA": "B1 RNA with G26U, C27G, C29U, A30U, C31G", "DNA 1": "CAATCTGAATTCCGGTCTCCC", "DNA 2": "TGGTGGCTACGACGGGATT"}, "B28": {"name": "AUCAGUG (DNA:RNA)", "RNA": "B1 RNA with G26U, U28A, C29G, A30U, C31G", "DNA 1": "CAATCTGAATTCCGGTCTCCC", "DNA 2": "TGGTGGCTACGACGGGATT"}, "B29": {"name": "AGUUGGA (DNA:RNA)", "RNA": "B1 RNA with C27U, C29G, A30G, C31A", "DNA 1": "CAATCTGAATTCCGGTCTCCC", "DNA 2": "TGGTGGCTACGACGGGATT"}, "B30": {"name": "ACGCCGG (DNA:RNA)", "RNA": "B1 RNA with G26C, C27G, U28C, A30G, C31G", "DNA 1": "CAATCTGAATTCCGGTCTCCC", "DNA 2": "TGGTGGCTACGACGGGATT"}, "B31": {"name": "GAGGGUG (DNA:RNA)", "RNA": "B3 RNA with U25G, A27G, A28G, U29G, C30U", "DNA 1": "CAATCTGAATTCCGGTCTCCC", "DNA 2": "TGGTGGCTACGACGGGATT"}}, "note": "Changes are numbered by the printed parent chain; changes in the protein carry UniProt numbers. Over roughly 16,000 sequences, “ka relative to ugcaugu” has its median near 0.0091; the highest 2% begin near 0.032. The full list was thinned out, with the highest values kept by preference."}
{"molecular_target": "T1, RBFOX1 RRM (Homo sapiens, UniProt Q9NWB1 109-208)", "T1 sequence": "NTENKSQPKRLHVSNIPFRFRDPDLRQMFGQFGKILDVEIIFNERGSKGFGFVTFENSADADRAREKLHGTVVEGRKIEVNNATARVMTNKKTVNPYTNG", "assay": "EMSA; HiTS-Eq, 1 nM pool, 10 min; buffer printed only for the single-RNA assays: 10 mM Tris pH 7.5, 150 mM NaCl, 3.4 mM EDTA, 0.001% NP-40, 30 C", "settings": "tags: His6 N-terminal (pET28a); label: 5' 32P", "summary_of_the_method": "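Relative association constants, normalised to the cognate motif, were derived by comparing read counts of each RNA species with those of the control reaction. The RNA sequenced was the free fraction, separated by 8% native PAGE after a 10 min equilibration in 50 µL of 1 nM 5′-radiolabelled RNA (7 randomized nucleotides) with increasing concentrations of purified wild-type or mutant RbFox RRM.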"}
{"binder": "B1", "binding signal": "0.00457 KA relative to UGCAUGU"}
{"binder": "B2", "binding signal": "0.00677 KA relative to UGCAUGU"}
{"binder": "B3", "binding signal": "0.00678 KA relative to UGCAUGU"}
{"binder": "B4", "binding signal": "0.00662 KA relative to UGCAUGU"}
{"binder": "B5", "binding signal": "0.00391 KA relative to UGCAUGU"}
{"binder": "B6", "binding signal": "0.00378 KA relative to UGCAUGU"}
{"binder": "B7", "binding signal": "0.00807 KA relative to UGCAUGU"}
{"binder": "B8", "binding signal": "0.00782 KA relative to UGCAUGU"}
{"binder": "B9", "binding signal": "0.0163 KA relative to UGCAUGU"}
{"binder": "B10", "binding signal": "0.000959 KA relative to UGCAUGU"}
{"binder": "B11", "binding signal": "0.00102 KA relative to UGCAUGU"}
{"binder": "B12", "binding signal": "0.00965 KA relative to UGCAUGU"}
{"binder": "B13", "binding signal": "0.00261 KA relative to UGCAUGU"}
{"binder": "B14", "binding signal": "0.0183 KA relative to UGCAUGU"}
{"binder": "B15", "binding signal": "0.0169 KA relative to UGCAUGU"}
{"binder": "B16", "binding signal": "0.0262 KA relative to UGCAUGU"}
{"binder": "B17", "binding signal": "0.0163 KA relative to UGCAUGU"}
{"binder": "B18", "binding signal": "0.0114 KA relative to UGCAUGU"}
{"binder": "B19", "binding signal": "0.0376 KA relative to UGCAUGU"}
{"binder": "B20", "binding signal": "0.0132 KA relative to UGCAUGU"}
{"binder": "B21", "binding signal": "0.0328 KA relative to UGCAUGU"}
{"binder": "B22", "binding signal": "0.0226 KA relative to UGCAUGU"}
{"binder": "B23", "binding signal": "0.0398 KA relative to UGCAUGU"}
{"binder": "B24", "binding signal": "0.0364 KA relative to UGCAUGU"}
{"binder": "B25", "binding signal": "0.0248 KA relative to UGCAUGU"}
{"binder": "B26", "binding signal": "0.0138 KA relative to UGCAUGU"}
{"binder": "B27", "binding signal": "0.0211 KA relative to UGCAUGU"}
{"binder": "B28", "binding signal": "0.00865 KA relative to UGCAUGU"}
{"binder": "B29", "binding signal": "0.00398 KA relative to UGCAUGU"}
{"binder": "B30", "binding signal": "0.00777 KA relative to UGCAUGU"}
{"binder": "B31", "binding signal": "0.0242 KA relative to UGCAUGU"}
